# Compound activity deposited in PubChem BioAssay by several laboratories.
# Most compounds without a hit are left out; they make up all but 2.8% or so of the library.
# GAA850 FXN act = FXN promoter activators, primary screen, cell-based, luciferase luminescence, HEK293 lucGAA850; activation, % at 6 µM; HEK293 lucGAA850 FXN promoter luciferase reporter, 24 h; percent of 10 µM SAHA response; AID 540364, 2011; actives 0.56% (n = 360,000);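 active = activation above the average of all compounds screened plus 3 SD, cutoff fixed separately per campaign, cut at about 7.5% in these data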;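 also: 0% = DMSO wells and 100% = 10 µM SAHA wells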
# esBAF inh = Bmi1 luciferase reporter increase in mESCs, primary screen, esBAF inhibitor project, mouse ES cells, Bmi1 luciferase knock-in, single point. reporter increase, % at 12.5 µM. 24 h; 100% = twice the neutral-well signal. actives 2% (n = 350,000); in the data active = activation above about 40%; inconclusive = no clear call, values can overlap the other calls;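 also: 0% = median of the plate's neutral control wells and 100% = double that signal; a rise in the Bmi1 reporter signal indicates esBAF inhibition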
# MITF act = activators of MITF-driven TRPM1 promoter reporter, primary screen, cell-based, SK-MEL-5, luciferase, single point; actives 0.75% (n = 300,000); activation, % at 12.5 µM; SK-MEL-5 TRPM1-promoter luciferase, 24 h; % of positive control, neutral wells = 0; AID 588334, 2011;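 active = mean activation of at least 80% with every replicate also reaching 80%; inconclusive = mean reaches 80% but some replicate falls short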;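 also: 0% = neutral control wells and 100% = parthenolide positive control wells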
# Wnt act = Wnt/beta-catenin pathway activators, primary screen, cell-based, plate reader, single point | activation, % at 9.35 µM | Wnt/beta-catenin reporter cell assay, activator | actives 1.2% (n = 300,000); in the data active = activation above about 30%, passing the limit was not always enough; inconclusive = no clear call, values can overlap the other calls;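 also: 0% = neutral control wells and 100% = positive control wells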
# * hit, by the source's call; ? = inconclusive; / = not tested or not shown.
SMILES,GAA850 FXN act,esBAF inh,MITF act,Wnt act
Cc1cc(C)cc(NC(=O)Nc2ccc(N3CCCCC3)cc2)c1,5,/,/,39*
Cc1ccc(C(=O)NCCc2c[nH]c3ccccc23)s1,4,56*,/,30
Cc1csc(Nc2cccc3ccccc23)n1,2,/,23,-2
C[C@@H]1CN([C@@H](C)CO)C(=O)c2cccc(NC(=O)Nc3ccc4c(c3)OCO4)c2O[C@H]1CN(C)C,/,2,/,/
COc1cccc(-c2cn(CC[C@@H]3CC[C@@H](NC(=O)CN(C)C)[C@@H](CO)O3)nn2)c1,/,0,/,/
O=C(NCCc1cccc(Cl)c1)c1ccc2c(c1)OCO2,0,/,27,45*
C[C@@H]1CCCCO[C@@H](CN(C)S(=O)(=O)c2cccs2)[C@@H](C)CN([C@H](C)CO)C(=O)c2cc(NC(=O)Nc3cccc4ccccc34)ccc2O1,/,3,/,/
Cc1c(/C(O)=C2/C(=O)C(=O)N(Cc3cccnc3)C2c2cccs2)cnn1-c1ccccc1 (centres undefined),-7,46*,53,-3
Cc1c(C(=O)Nc2ccc(Br)cc2)cnn1C,3,/,28,40*
O=C(Nc1cccc(-c2ccc(N3CCOCC3)nn2)c1)c1ccccc1Cl,3,54*,107*,-3
O=C(c1cn(-c2ccccc2)nc1-c1ccccc1)N1CCOCC1,3,6,4,2
O=C(Nc1ccccc1N1CCOCC1)c1ccccc1NS(=O)(=O)c1ccc(F)cc1,0,-9,3,/
COc1cccc(C(=O)Nc2ccc3c(c2)OC[C@@H](C)NC[C@H](C)[C@@H](OC)CN(C)C3=O)c1,/,-4,/,/
CC(=O)N(C)C[C@H]1Oc2ncc(-c3cncnc3)cc2C(=O)N([C@H](C)CO)C[C@H]1C,/,4,/,/
COc1ccccc1CN(C)C[C@H]1OCc2cn(nn2)CCCC(=O)N([C@H](C)CO)C[C@H]1C,/,-5,/,/
COCCN(CC(=O)Nc1cccc(C)c1C)C(=O)c1ccc2ccccc2n1,4,47*,11,-4
CC(C)(C)n1ncc2c(=O)n(CC(=O)c3ccc(Cl)cc3)cnc21,1,74*,74,/
CCN1CCN(c2ccc(NC(=O)c3ccc([N+](=O)[O-])o3)cc2Cl)CC1,4,/,-71,-7
O=c1[nH]c(-c2ccc(-c3cccc(Cl)c3)o2)nc2ccccc12,7,58*,104*,?
O=C(Nc1ccccc1)c1cnc2ccccc2n1,6,/,39,?
COc1ccc(NC(=O)N(C)C[C@H]2OCCCC[C@@H](C)Oc3ccc(NC(=O)C4CCCCC4)cc3C(=O)N([C@@H](C)CO)C[C@@H]2C)cc1,/,-3,/,/
O=C(c1cc(-c2ccc(O)cc2)on1)N1CCCCCC1,5,11,84*,40*
Cc1ccc2nc(-c3ccc(F)cc3)c(Cc3cccc(Cl)c3)n2c1,/,48*,/,24
CCOC(=O)c1cnc2c(-c3ccccc3)cnn2c1C,3,/,73,56*
C[C@H](CO)N1C[C@H](C)[C@H](CN(C)C(=O)CCCN(C)C)OCCCC[C@H](C)Oc2ccc(NC(=O)NC3CCCCC3)cc2C1=O,/,0,/,/
SMILES,GAA850 FXN act,esBAF inh,MITF act,Wnt act
Cc1cccc(NC(=O)c2cc(-c3cc(C)c(C)cc3O)n[nH]2)c1,3,70*,69,?
CCOC(=O)C1CCCCN1C(=O)c1oc2c(Cl)cc(C)cc2c1C (centres undefined),1,2,5,-1
O=C(O)c1cccc(-c2csc(C(O)c3ccc(F)c(F)c3)n2)c1 (centres undefined),1,44*,/,19
CNC(=O)C[C@H]1CC[C@H]2[C@@H](COc3ccc(NC(=O)c4cccs4)cc3C(=O)N2C)O1,/,6,/,/
CCCCn1cnc2c(SCc3cccc(F)c3)nc(N)nc21,6,/,20,0
COc1cc(OC)cc(C(=O)c2c(C)c(C#N)c3ccccn23)c1,-1,-50,/,-6
CCCC(=O)Nc1ccc2c(c1)C(=O)N(C)C[C@@H](OC)[C@@H](C)CN(Cc1ccncc1)[C@@H](C)CO2,/,-4,/,/
Cc1noc(C)c1NC(=O)N(C)C[C@H]1Oc2c(NC(=O)Nc3ccccc3)cccc2C(=O)N([C@@H](C)CO)C[C@H]1C,/,7,/,/
COC(=O)Nc1sc2c(c1C(N)=O)CCC(C)C2 (centres undefined),3,/,6,1
Cc1cc(NC(=O)c2ccoc2C)ccc1Br,5,88*,86*,57*
O=C(Nc1cc(-c2ccccc2)[nH]n1)c1ccc(Cl)cc1,3,59*,/,40*
